N-glyco inh: increase of ERlucT glycosylation luciferase signal, primary screen, N-linked glycosylation inhibitor project, D54 ERlucT cells, luminescence, set 2; reporter increase, % at 12.5 µM; hit rate 0.23% among 360,000; D54 ERlucT glycosylation luciferase reporter, 24 h; percent of 100 nM tunicamycin response; AID 588692, 2011;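 active = mean luciferase reporter signal, scaled so untreated is 0 and the glycosylation-blocking control 100, at or above a set limit in every replicate; inconclusive = mean reaches the limit but not every replicate does; inactive = mean below the limit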;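 also: luciferase carries N-glycosylation sites so blocking glycosylation raises the light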
CaV13 FRET inh: Primary screen for inhibitors of IQ motif and Ca2+-dependent inactivation inhibitor domain binding in CACNA1D, Förster resonance energy transfer in living cells, … | HEK cells, CFP/YFP FRET ICDI-IQ, plate reader, 10 min; percent FRET-ratio fall versus neutral wells | inhibition, % at 12.3 µM | hit rate 0.098% among 340,000 | AID 743397;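 active = mean replicate inhibition of at least 30% and at least 1% of replicates passing that level; inconclusive = only one of the two criteria is met; inactive = neither criterion is met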
Pemphigus Ab inh: inhibitors of pemphigus antibody binding to DSG3, primary screen, biochemical, bead-based, flow cytometry, scFv-GFP | Desmoglein-3 (Homo sapiens), P32926 | DSG3-coupled beads, scFv-anti-DSG3-GFP binding; active compounds read low | binding (percent of control), % at 10 µM | AID 588358, 2011 | hit rate 0.48% among 310,000;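 active = binding more than 3 SD below its plate's average and above zero; inconclusive = below that plate limit but binding exactly zero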;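 also: hits lower antibody fragment binding to DSG3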
Vif imaging: HIV Vif self-association inhibitors, primary screen, imaging, HEK293T, single point; HEK293T cells, Vif self-association by quenched fluorescence, 24 h; inhibition, % at 7.49 µM; hit rate 0.35% among 340,000; AID 602346, 2012; in the data active = inhibition above about 50%, passing the limit was not always enough; inconclusive = no clear call, values can overlap the other calls; inactive = below about 31%
NSD2 HMT inh: NSD2 histone methyltransferase inhibitors, primary screen, biochemical, AlphaScreen, single concentration, set 2 | Histone-lysine N-methyltransferase NSD2 (Homo sapiens), O96028 | NSD2 peptide methylation, 120 min | inhibition, % at 12.5 µM | hit rate 0.54% among 310,000 | AID 743445, 2014; in the data active = inhibition above about 50%
ATG4B inhibitor: ATG4B protease inhibitors, primary screen, biochemical, fluorescence, uHTS; Cysteine protease ATG4B (Homo sapiens), Q9Y4P1; ATG4B cleavage of LC3-PLA2, NBD-HPC fluorescence, 1 h; inhibition, % at 8.33 µM; hit rate 0.51% among 340,000; AID 504462, 2011; in the data active = inhibition above about 40%
Target sequence (Q9Y4P1 whole entry, looked up): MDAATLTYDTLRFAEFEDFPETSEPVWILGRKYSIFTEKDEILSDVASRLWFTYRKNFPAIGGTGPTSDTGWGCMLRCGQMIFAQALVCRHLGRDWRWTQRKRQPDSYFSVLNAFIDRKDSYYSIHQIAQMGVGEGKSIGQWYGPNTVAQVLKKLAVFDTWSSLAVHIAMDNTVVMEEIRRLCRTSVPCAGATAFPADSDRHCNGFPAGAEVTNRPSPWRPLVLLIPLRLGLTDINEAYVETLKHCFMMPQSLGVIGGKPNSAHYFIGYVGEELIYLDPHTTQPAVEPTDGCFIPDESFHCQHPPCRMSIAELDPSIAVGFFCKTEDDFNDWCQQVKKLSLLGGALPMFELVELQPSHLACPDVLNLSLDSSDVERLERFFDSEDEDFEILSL
A number is an active result; - = inactive; ? = inconclusive; . = no result given; + = active, no number. Hits are enriched below; roughly 1.9% of the tested compounds scored in any of these assays.

SMILES	N-glyco inh	CaV13 FRET inh	Pemphigus Ab inh	Vif imaging	NSD2 HMT inh	ATG4B inhibitor
COC(=O)CSC1=C(C#N)C(c2ccc3c(c2)OCO3)C2=C(CCCC2=O)N1 (stereo not drawn)	-	.	-	-	.	-
O=[N+]([O-])c1ccc(/C=N/N=C/c2ccc([N+](=O)[O-])o2)o1	-	-	-	53	.	-
CCOC(=O)/C(=C/c1c(C)n(C)c2ccc([N+](=O)[O-])cc12)C(C)=O	44	-	-	-	-	-
COc1cc(C2C(C#N)=C(N)Oc3cc(N)ccc32)cc(OC)c1OC (stereo not drawn)	32	-	-	-	-	-
Nc1c(/C=C2/C=CC(=O)C(O)=C2)c(=O)nc2sc(CC(=O)N3CCCCC3)nn12	-	-	-	-	142.1	-
CCOc1ccc(NC(=O)CNC(=O)c2ccc(OC)c(OC)c2)cc1	-	-	-	-	-	-
C[C@@H]1CN([C@@H](C)CO)C(=O)CCCn2cc(nn2)CO[C@H]1CN(C)C(=O)c1ccccc1	.	-	.	.	.	.
Cc1cccc(NC(=O)c2cc(NC(=O)c3ccco3)ccc2N2CCCCC2)c1	-	-	-	-	-	-
COc1ccc2[nH]c(C)c(CCN3C(=O)OC(C)(C)C3(C)O)c2c1 (stereo not drawn)	-	-	-	-	.	-
COc1ccc(S(=O)(=O)N2CCCC2CNC(=O)C(=O)NC2CCCCCC2)cc1 (stereo not drawn)	-	-	-	-	-	-
Cn1cccc1/C=N\NC(=O)C1COc2ccc(C(C)(C)C)cc2O1 (stereo not drawn)	-	-	24	-	-	-
C/C(CC(=O)NCCCN1CCOCC1)=N\NC(=O)COc1ccc(C)cc1	-	-	-	-	-	-
Cc1cc(C)c(S(=O)(=O)N2CCCC2)c(C)c1	-	-	-	-	-	-
O=C(Cc1nc2ccccc2[nH]c1=O)c1ccccc1	-	58	-	-	-	-
CCOC(=O)c1c(C)oc2c(F)c(F)c(F)c(F)c2c1=O	30.5	.	-	-	-	-
COc1ccc(NC(=O)Cn2nnc(C(=O)NCCc3ccccc3)c2N)cc1	-	-	-	-	-	-
Cc1nc(N2CCN(C)CC2)c2c3c(sc2n1)CCCC3	-	-	-	-	-	-
Cc1cc(NC(=O)CSC2=NS(=O)(=O)c3cc(F)ccc3N2)no1	-	-	-	-	-	-
O=C(CCCCCNC(=O)N1CCn2c1nc1ccccc12)NCc1ccc(F)cc1	-	-	.	-	-	-
N#CCSc1ncnc2sc3c(c12)CCC3	-	-	.	-	-	-
CC1CCN(c2ccc3c(c2)S(=O)(=O)c2cccc(C(=O)NC4CCCCC4)c2C3=O)CC1	-	-	-	51	.	-
CCCCN(CCCC)Cc1ccc(C(=O)NN)o1	-	-	-	-	-	-
CCC(=O)c1ccc(OC(=O)Cc2ccc(OC)cc2)cc1	-	-	-	-	-	-
CC(=O)Oc1cccc(N2C(=O)c3cccc4c([N+](=O)[O-])ccc(c34)C2=O)c1	-	-	-	118.4	-	-
NS(=O)(=O)c1ccc(NC(=O)c2cc(-c3cccs3)nc3ccccc23)cc1	-	-	36	-	-	-
SMILES	N-glyco inh	CaV13 FRET inh	Pemphigus Ab inh	Vif imaging	NSD2 HMT inh	ATG4B inhibitor
COc1ccc2nc(-c3ccco3)c(-c3ccco3)nc2c1	33	-	-	-	-	-
O=S(=O)(c1ccccc1)N1CCN(CC(O)COc2ccc3c(c2)CCC3)CC1 (stereo not drawn)	-	.	78.7	-	-	-
CCCCCn1c(=O)[nH]c2c(c1=O)CCC2	-	.	-1.0	-	-	-
Cc1ccc(NC(=O)Cc2c(F)cccc2Cl)cc1S(=O)(=O)N1CCOCC1	-	-	-	-	-	-
COc1ccc(C(=O)Nc2ccc(N3CCCC3)cc2)cc1	-	-	-	-	-	-
Cc1[nH][nH]c(=O)c1C(c1c(C)[nH][nH]c1=O)c1cn(Cc2ccc(F)cc2)c2ccccc12	-	.	-	-	88	-
CCc1cc2c(Sc3nc4ccccc4s3)ncnc2s1	-	-	-	89	-	-
Cc1ccc(O)c(C(=O)C=Cc2ccccc2)c1	30	-	-	-	-	-
Nc1nc(-c2cc(O)ccc2[N+](=O)[O-])cc(-c2ccccc2)c1[N+](=O)[O-]	-	+	-	-	-	-
CN(C)CCCN=c1cc(-c2ccccc2)oc2ccc(Cl)cc12	-	-	-	-	-	-
COc1ccc(C(=O)/C=C/c2ccc(O)cc2)cc1	-	.	-	-	.	-
CC(=O)NC12CC3CC(C1)CC(C(=O)OCC(=O)NC(=O)c1cccn1C)(C3)C2	-	-	-	-	-	-
O=C(CCc1nnc(COc2ccccc2)o1)NCCc1cccs1	-	-	-	.	-	-
COc1ccc(CC2NCCC3=CC(=O)CCC32)cc1O (stereo not drawn)	-	-	-	145.5	.	-
Cc1ccc(C(=O)OCn2ncc(Cl)c(Cl)c2=O)cc1	-	-	-	50.4	-	-
COc1ccc(CCNC(=O)CCc2cc(OC)c(OC)c(OC)c2)cc1OC	-	-	-	-	-	-
O=C(COc1ccccc1)Nc1nc(-c2cccs2)cs1	-	.	-	-	-	-
COc1ccc(C=CC(=O)c2c(OC)cc(OC)c(OC)c2O)cc1	29	-	-	-	-	-
Cc1nn(CC(=O)NC(=O)c2ccccc2)c(C)c1[N+](=O)[O-]	-	-	-	54	-	-
O=C(NC1CCCC1)C(c1ccncc1)N(C(=O)Cc1cccs1)c1ccc(F)cc1 (stereo not drawn)	-	-	-	-	.	-
O=C(Nc1ccc(N2CCCC2)c(Cl)c1)c1ccc([N+](=O)[O-])o1	46	-	-	-	-	-
Cc1ccc(-c2nn3c(C)nnc3c3ccccc23)cc1S(=O)(=O)NCc1ccccc1	-	-	-	87	-	-
Cc1cccc(NC(=O)c2ccc(NS(=O)(=O)c3c(C)noc3C)cc2)c1	-	-	-	-	-	-
CC1=C(C(=O)Nc2cccc(C(=O)NCc3ccc(F)cc3)c2)SCCO1	-	-	-	?	-	-
C=C1C(=O)O[C@H]2C[C@]3(C)C([C@@H](OC(=O)/C(C)=C/C)[C@H]12)[C@](C)(O)CC[C@H]3O (stereo partly drawn)	-	-	-	-	-	-
CCOC(=O)c1c(NC(=O)COC)sc(C)c1C	-	-	-	-	-	-
O=C(CSc1ccsc1[N+](=O)[O-])Nc1cc(F)ccc1F	-	-	54	.	-	-
O=C(O)CCC(NC(=O)OCc1ccccc1)C(=O)O (stereo not drawn)	-	-	-	-	-	-
